# Source: PubChem (National Center for Advancing Translational Sciences (NCATS))
# NIH3T3 tox – Cytotoxic Profiling in NIH 3T3 Cell Line of Diverse Libraries Using Quantitative High-Throughput Screening. NIH 3T3 viability, CellTiter-Glo ATP luminescence, 48-72 h. Potency, µM (top dose mostly 96.7 µM), for the others: top-dose activity change, negative = cytotoxicity, most hits filed as inhibitors. 94,000 compounds, 4.3% hits; note: % is set by controls: 0 for no effect and ±100 for the full control effect; nearly all actives have a fitted effect of over 55% in size
#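 Mouse fibroblast NIH 3T3 cells, 400 per well, received compound via pintool and were incubated for 48 or 72 hr prior to CellTiter-Glo ATP luminescence measurement.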
# hNpr1 antagonist – Natriuretic polypeptide receptor (hNpr1) antagonism - Primary qHTS. 76,000 compounds, 1.6% hits. Potency, µM (highest dose often 46.3 µM), for inactives: at the top dose activity change, negative = inhibition, hits mostly inhibitors. HEK293 hNpr1 GloSensor cGMP, ANP-stimulated luminescence; calls by dose curve; note: % is set by controls: 0 for no effect and ±100 for the full control effect; nearly all actives have a fitted effect of over 60% in size
#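 Compound pre-incubated 30 min at room temperature on GloSensor-loaded HEK293 cells stably carrying hNpr1 and the pGS-40F cGMP biosensor. Stimulation uses hNppA at 0.1 nM final; luminescence is taken at baseline and 20 min post-agonist.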
# FLuc inh-1 – Firefly luciferase inhibition profiling of diverse chemical library using quantitative high-throughput screening; Luciferin 4-monooxygenase (Photinus pyralis), P08659; purified P. pyralis luciferase, luminescence, biochemical; Potency, µM (top dose mostly 115 µM), actives largely listed as inhibitors; 76,000 compounds, 2.5% hits; note: % is set by controls: 0 for no effect and ±100 for the full control effect; nearly all actives have a fitted effect of over 65% in size
#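 Purified 10nM P. pyralis luciferase with 10uM D-luciferin and 10uM ATP in 50mM Tris acetate pH 7.5, 10mM Mg acetate, 0.01% Tween-20, 0.05% BSA. qHTS titration; luminescence read by CCD imager.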
# HEK293 tox – Cytotoxic Profiling in HEK 293 Cell Line of Diverse Libraries Using Quantitative High-Throughput Screening. HEK 293 viability, ATP luminescence (CellTiter-Glo), 48-72 h. Potency, µM (doses to about 115 µM), inactives show at the top dose activity change, negative = cytotoxicity, hits mostly inhibitors. 94,000 compounds, 6.6% hits. AID 1345083, 2018; note: % is set by controls: 0 for no effect and ±100 for the full control effect; nearly all actives have a fitted effect of over 60% in size
#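 Viability of HEK 293 cells, plated at 250 cells/well, was judged by cellular ATP after compound treatment for 48 or 72 hr. Luminescence was imaged 10 min after CellTiter-Glo addition at room temperature.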
# FLuc SDR no ATP – Firefly luciferase (FLuc-C-HiBiT) SDR gain of signal screen - without ATP; shares compounds with FLuc inh-1; Purified FLuc-C-HiBiT, Nano-Glo HiBiT luminescence, no ATP; Potency, µM (titrated, usually from 32.7 µM), for the others: at the top dose activation (signal gain), hits mostly activators; 1,300 compounds, 7.8% hits; AID 1963318, 2024; note: nearly all actives have a fitted effect of over 55% in size
# FLuc SDR ATP – Firefly luciferase (FLuc-C-HiBiT) SDR gain of signal screen - plus ATP; shares compounds with FLuc inh-1; purified FLuc-C-HiBiT + ATP, HiBiT complementation luminescence; Potency, µM (highest dose often 32.7 µM), inactives show at the top dose activation (gain of signal), actives largely listed as activators; 1,300 compounds, 8.7% hits; AID 1963319, 2024;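 note: signal reports ligand binding via conformational change of the enzyme rather than luciferase catalysis; % of control where 0% means no effect; nearly all actives have a fitted effect of over 55% in size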
# FLuc inh-2 – Firefly luciferase (FLuc-C-HiBiT) enzymatic inhibition screen - Functional assay; shares compounds with FLuc inh-1; purified FLuc-C-HiBiT enzyme, luciferin luminescence; Potency, µM (titrated, usually from 32.7 µM), without a hit: at the highest dose activity change, negative = inhibition, most hits filed as inhibitors; 1,300 compounds, 42% hits; note: % is set by controls: 0 for no effect and ±100 for the full control effect; nearly all actives have a fitted effect of over 70% in size
# NPR1 antag cnf – Natriuretic polypeptide receptor (hNpr1) antagonism - Confirmation | HEK293 hNpr1 cGMP GloSensor luminescence, ANP-stimulated | 1,400 compounds, 76% hits | shares compounds with hNpr1 antagonist | Potency, µM (doses to about 57.6 µM), for inactives: top-dose activity change, negative = inhibition, hits mostly inhibitors | AID 1347044, 2019; calls by dose curve; note: nearly all actives have a fitted effect of over 70% in size
# NPR2 antag – Natriuretic polypeptide receptor (hNpr2) antagonism - Subtype selectivity assay. 1,400 compounds, 67% hits. HEK293 hNpr2 GloSensor cGMP luminescence, CNP-stimulated. shares compounds with hNpr1 antagonist. Potency, µM (doses to about 57.6 µM), without a hit: at the highest dose activity change, negative = inhibition, actives largely listed as inhibitors; calls by dose curve; note: nearly all actives have a fitted effect of over 70% in size
# FLuc inh counter – Natriuretic polypeptide receptor (hNpr1) antagonism - Confirmation firefly luciferase (FLuc) inhibition counterscreen. 1,400 compounds, 0.7% hits. AID 1347047, 2019. shares compounds with hNpr1 antagonist. Potency, µM (highest dose often 57.6 µM), inactives show at the top dose activity change, negative = inhibition, usual class: inhibitors. purified FLuc enzyme, luminescence, Km substrate; note: 0% is about no effect
# GloSensor ctrl – Natriuretic polypeptide receptor (hNpr1) antagonism - Counterscreen GloSensor control cell line; AID 1347051, 2019; 1,400 compounds, 69% hits; Potency, µM (top dose mostly 57.6 µM), for inactives: at the highest dose activity change, negative = inhibition, actives largely listed as inhibitors; shares compounds with hNpr1 antagonist; HEK293 GloSensor cGMP, SNP-stimulated, luminescence; calls by dose curve; note: % is set by controls: 0 for no effect and ±100 for the full control effect; nearly all actives have a fitted effect of over 70% in size
# Starred values were filed as active, the others as inactive; i = inactive; ? = inconclusive; · = not tested or not shown; [ ] = remark or other dose. Rows were chosen to be rich in hits. Some 11% of all compounds tested hit in one or more screens of this group. Unless noted, calls come from the whole dose curve; as a rule, active = well fitted curve in the direction sought with a large enough effect; inconclusive = small, poorly fitted or top-dose-only effect, or another doubt; inactive = no such curve, though single readings can be large; an effect the other way counts as inactive or inconclusive. Potency is the fitted concentration of half-maximal effect.
SMILES,NIH3T3 tox,hNpr1 antagonist,FLuc inh-1,HEK293 tox,NPR1 antag cnf,NPR2 antag,FLuc inh counter,GloSensor ctrl,others
CC(C)C1CNC(Cc2ccccc2)CN1C(=O)OC(C)(C)C (stereo unspecified),-15%[138 µM],·,·,?,·,·,·,·,
O=C(c1ccc(F)cc1Cl)N1CCN(c2cc(-c3ccc(F)cc3)[nH]n2)CC1,?,11µM*,i,?,17µM*,19µM*,-1%,15µM*,
CC(=O)Nc1ccc(S(=O)(=O)N[C@H]2CO[C@H]3[C@@H]2OC[C@H]3OC(=O)Nc2cccc3ccccc23)cc1,?,-28%,i,-20%,-3%,-2%,-3%,-1%,
COc1ccc(C2Cn3nnc(C(=O)N4CCN(C(=O)c5ccc(F)cc5Cl)CC4)c3CO2)cc1 (stereo unspecified),-26%,11µM*,i,?,22µM*,22µM*,0%,19µM*,
CCS(=O)(=O)c1ccc2oc([C@H]3CCN(Cc4cccc(Cl)c4)C3)nc2c1,?,?,i,45µM*,35µM*,35µM*,-4%[86.2 µM],?,
COCC(C)Nc1ncnc2c1cnn2-c1cccc(Cl)c1 (stereo unspecified),·,·,·,·,·,·,·,·,FLuc SDR no ATP=23%;FLuc SDR ATP=16%;FLuc inh-2=?
COCC1CN(C2CCC2)CC12CCN(C(=O)c1ccc(OC)cc1OC)CC2 (stereo unspecified),-25%,·,·,?,·,·,·,·,
Cc1cc(NC(=O)Cc2c[nH]c3ncc(-c4ccccc4C)cc23)n(C)n1,?,16µM*,i,?,31µM*,28µM*,0%[86.2 µM],28µM*,
Cc1ccc(NC(=O)/C=C/c2ccccc2Cl)cc1Cl,·,·,·,·,·,·,·,·,FLuc SDR no ATP=13%;FLuc SDR ATP=11%;FLuc inh-2=?
O=C(Nc1nccs1)[C@@H]1C[C@@H](c2ccc(F)cc2)N(CCOc2ccccc2)C1,?,?,i,?,35µM*,?,4%[86.2 µM],?,
CCOc1ncccc1C(=O)OCC(=O)Nc1ccc(-c2nc3ccc(C)cc3s2)cc1,·,·,·,·,·,·,·,·,FLuc SDR no ATP=22%[65.7 µM];FLuc SDR ATP=19%[65.7 µM];FLuc inh-2=?
COc1cccc(-c2nc3cc(NC(=O)c4ccc(F)c(C#N)c4)ccc3s2)c1,·,·,·,·,·,·,·,·,FLuc SDR no ATP=15%;FLuc SDR ATP=12%;FLuc inh-2=-7%
CCCc1ccc(OCc2ccc(C(=O)Nc3ccccc3C(=O)OC)o2)cc1,·,·,·,·,·,·,·,·,FLuc SDR no ATP=12%;FLuc SDR ATP=?;FLuc inh-2=?
COc1ccc(NC(=O)c2ccc3c(c2)N(C(=O)c2ccc(F)cc2)CC3)cc1,?,-14%,?,?,·,·,·,·,
O=C(NCC(F)(F)F)C1CCN(c2nccc(Nc3ccccc3F)n2)CC1,-32%,·,·,?,·,·,·,·,
COc1ccc(C2Cn3nnc(C(=O)N4CCN(C(=O)c5ccc(F)cc5)CC4)c3CO2)cc1 (stereo unspecified),-12%,?,i,?,22µM*,?,-1%,22µM*,
Cc1ncsc1CN1CCCCC1c1nc(CCOc2ccc(F)cc2)no1 (stereo unspecified),?,10µM*,i,16µM*,22µM*,19µM*,-1%,19µM*,
O=C(c1ccc(F)cc1F)N1CCC2(CC1)N=C(c1ccc(Br)cc1)NO2,?,11µM*,i,?,17µM*,15µM*,-2%,12µM*,
CC(=O)c1cccc(Nc2nn(-c3ccc(OC(F)(F)F)cc3)nc2C(C)=O)c1,·,·,·,·,·,·,·,·,FLuc SDR no ATP=24%;FLuc SDR ATP=14%;FLuc inh-2=?
CCNC(=O)N1CC(Oc2ccc(-c3nc(C)no3)cc2)C1,-25%,-18%,i,?,·,·,·,·,
O=C(Nc1ccc(Oc2ccccc2)cc1)O[C@@H]1CO[C@H]2[C@@H]1OC[C@@H]2NCC1CCCCC1,?,?,i,?,22µM*,17µM*,-1%,22µM*,
Cc1ccccc1C(=O)N1CCCC(C(=O)N2CCC(N3CCOCC3=O)CC2)C1 (stereo unspecified),-2%,·,·,2%,·,·,·,·,
O=C(NCc1cccc(Cl)c1)C1CCCN(c2nn3cc(-c4ccc(F)cc4)nc3s2)C1 (stereo unspecified),·,·,·,·,·,·,·,·,FLuc SDR no ATP=21%;FLuc SDR ATP=?;FLuc inh-2=?
CC1(c2ccccc2)N(Cc2ccccc2C#N)C(=O)OC12CCN(Cc1c[nH]c3ccccc13)CC2 (stereo unspecified),22µM*,?,i,14µM*,19µM*,19µM*,0%,-9%,
O=C(O)c1ccc(-c2noc(-c3cccc(C(F)(F)F)c3)n2)cc1,·,·,·,·,·,·,·,·,FLuc SDR no ATP=12%;FLuc SDR ATP=20%;FLuc inh-2=?
Cc1c(NC(=O)c2cccc(Cl)c2Cl)cccc1-c1nc2ccccc2s1,·,·,·,·,·,·,·,·,FLuc SDR no ATP=17%;FLuc SDR ATP=12%;FLuc inh-2=-18%
Cc1[nH]nc2c1C(c1ccc(Cl)cc1)C(C#N)=C(N)O2 (stereo unspecified),-22%,-5%,i,?,·,·,·,·,FLuc SDR no ATP=11%;FLuc SDR ATP=8%;FLuc inh-2=-9%
